# This is a sample that favours compounds with a hit; in the whole collection about 1.6% have one here.
# KCNQ2 pot: potentiators of rat KCNQ2 potassium channel; Potassium voltage-gated channel subfamily KQT member 2 (Rattus norvegicus), O88943; CHO-K1 KCNQ2, FluxOR thallium flux fluorescence; hits give high values; B-score at 10 µM; actives 0.54% (n = 310,000); AID 2239, 2010;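 active = fluorescence ratio B-score at least 3 SD of library B-scores, with initial fluorescence B-score within 3 of them, cut at about 5.3 in these data; same plate scores as AID 2156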;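 also: B-score of peak minus minimum over baseline fluorescence ratio after K+ and Tl+ stimulus; positive B-score means potentiation of KCNQ2 with more thallium influx and brighter signal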
# Target sequence (O88943 whole entry, looked up): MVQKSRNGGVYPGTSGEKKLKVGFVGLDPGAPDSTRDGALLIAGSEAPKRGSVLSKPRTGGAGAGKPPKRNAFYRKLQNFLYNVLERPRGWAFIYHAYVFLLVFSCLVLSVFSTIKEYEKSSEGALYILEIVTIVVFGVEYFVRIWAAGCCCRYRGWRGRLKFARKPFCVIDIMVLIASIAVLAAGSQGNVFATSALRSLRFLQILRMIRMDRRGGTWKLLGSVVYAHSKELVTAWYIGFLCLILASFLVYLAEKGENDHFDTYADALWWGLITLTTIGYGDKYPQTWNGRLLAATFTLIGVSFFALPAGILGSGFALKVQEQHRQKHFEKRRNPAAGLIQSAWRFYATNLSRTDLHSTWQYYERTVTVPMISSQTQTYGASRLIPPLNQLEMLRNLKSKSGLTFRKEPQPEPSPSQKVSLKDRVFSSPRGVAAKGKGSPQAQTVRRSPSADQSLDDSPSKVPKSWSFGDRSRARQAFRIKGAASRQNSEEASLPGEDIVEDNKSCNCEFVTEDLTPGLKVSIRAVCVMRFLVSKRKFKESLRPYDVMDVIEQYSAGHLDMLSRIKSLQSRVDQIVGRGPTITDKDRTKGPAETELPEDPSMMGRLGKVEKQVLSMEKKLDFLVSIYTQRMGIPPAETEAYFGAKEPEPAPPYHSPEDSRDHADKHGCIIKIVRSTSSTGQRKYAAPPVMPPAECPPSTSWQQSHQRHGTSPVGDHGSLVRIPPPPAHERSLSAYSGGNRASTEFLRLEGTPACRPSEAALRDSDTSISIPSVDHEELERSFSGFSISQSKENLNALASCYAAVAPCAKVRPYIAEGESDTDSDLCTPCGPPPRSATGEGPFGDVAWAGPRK
# KCNQ2 block: rat KCNQ2 potassium channel inhibitors, primary screen, cell-based, CHO-K1, FluxOR thallium flux, B-score; actives 1.1% (n = 310,000); Potassium voltage-gated channel subfamily KQT member 2 (Rattus norvegicus), O88943; 20 min; hits give low values; AID 2156, 2009; B-score at 10 µM;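 active = fluorescence ratio B-score at most minus 3 library SDs, with starting brightness B-score within 2 library SDs, cut at about -5.5 in these data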
# Kir21 conf inh: mouse Kir2.1 channel blockers, retest, confirmation, cell-based, FluxOR thallium flux, duplicate | actives 41% (n = 2,300) | Kir2.1-expressing cells, FluxOR thallium flux fluorescence; hits give low values | Tl flux remaining, % of negative control (hits give low values), % at 10 µM | shares compounds with KCNQ2 pot;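 active = Primary-screen hit whose thallium flux fell at least 3 control SD below untreated wells in both duplicates, with normal baseline fluorescence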;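 also: 0% = blank wells without stimulus and 100% = stimulated no-compound controls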
# HEK293 ctr: alters thallium flux in parental HEK293 cells, Kir2.1 counter-screen; shares compounds with KCNQ2 pot; FluxOR thallium flux fluorescence; 0% = unstimulated blank wells; FluxOR signal as % of negative control (100 = no effect), % at 10 µM; actives 19% (n = 2,300);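 active = dye signal at least 3 control SD above or below untreated wells in both duplicates, raw fluorescence within 3, either direction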;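 also: percent is based on the flux ratio of peak minus minimum fluorescence over baseline F0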
# CHO-K1 ctr: nonspecific thallium flux increase in parental CHO-K1, confirmation, counter-screen for KCNQ2 potentiator project, cell-based, FluxOR thallium flux, duplicate; shares compounds with KCNQ2 pot; parental CHO-K1 cells, FluxOR thallium flux fluorescence; zero = vehicle mean+3SD, 100% = vehicle-minus-blank window; activity increase over 3SD of controls, % at 10 µM; actives 43% (n = 1,200); AID 2282, 2010;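 active = signal rise of at least 3 SD above the untreated control mean, in both duplicate wells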;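 also: counter screen of KCNQ2 potentiator hits so any rise reflects channel-independent effects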
# KCNQ1 pot spec: human KCNQ1 channel potentiation off-target, confirmation, selectivity assay for KCNQ2 potentiator project, cell-based, CHO, FluxOR thallium flux; actives 28% (n = 1,200); CHO KCNQ1 stable, FluxOR thallium flux fluorescence; beyond 3SD, as % of vehicle-control signal; activation over 3SD threshold, % at 10 µM; shares compounds with KCNQ2 pot;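 active = fluorescence ratio rise of at least 3 SD of vehicle wells above their mean, in both replicate wells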;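 also: 0% = vehicle mean plus 3 SD and 100% = vehicle minus unstimulated blank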
# KCNQ2 pot conf: rat KCNQ2 channel potentiators, confirmation, cell-based, CHO, FluxOR thallium flux, duplicate; shares compounds with KCNQ2 pot; actives 68% (n = 1,200); potentiation, less the hit threshold, % at 10 µM; CHO-KCNQ2 cells, FluxOR thallium flux fluorescence;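 active = fluorescence ratio rising 3 SD or more over the vehicle control mean in both replicates, plus primary screen hit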;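 also: peak minus minimum thallium fluorescence divided by baseline after K/Tl stimulus; 0% = vehicle mean plus 3 SD and 100% = vehicle minus unstimulated blank difference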
# Kir2-1 sel: mouse Kir2.1 channel activation off-target, confirmation, selectivity assay for KCNQ2 potentiator project, cell-based, HEK293, FluxOR thallium flux | shares compounds with KCNQ2 pot | HEK293 Kir2.1, FluxOR thallium flux fluorescence | activity over 3SD threshold, % at 10 µM | actives 2% (n = 1,200) | AID 2345, 2010;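 active = fluorescence ratio rise of at least 3 SD above the vehicle-control mean, seen in both replicates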;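 also: 0% = vehicle mean plus 3 SD and 100% = vehicle minus no-stimulus blank window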
# KCNQ2 W236L pot: potentiators of retigabine-insensitive KCNQ2 W236L, mechanism study for KCNQ2 potentiator project, cell-based, rat KCNQ2 W236L, CHO, automated patch clamp | current increase over 3SD of negative controls (%), hits give high values, % at 25 µM | shares compounds with KCNQ2 pot | actives 10% (n = 940) | AID 2558, 2010 | automated patch clamp current;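 active = current increase at least 3 SD of the untreated controls above them in both duplicate recordings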
# Active calls of the source: *; i = inactive; / = no result given.
SMILES,KCNQ2 pot,KCNQ2 block,Kir21 conf inh,HEK293 ctr,CHO-K1 ctr,KCNQ1 pot spec,KCNQ2 pot conf,Kir2-1 sel,KCNQ2 W236L pot
CC1OC(Oc2c(-c3cc(O)c(O)c(O)c3)oc3cc(O)cc(O)c3c2=O)C(O)C(O)C1O (configuration not stated),/,i,/,/,/,/,/,/,/
CN(C)CC1CCCCC1C1(O)c2ccccc2CSc2sccc21 (configuration not stated),1.5,i,69%*,i,/,/,/,/,/
Cc1ccc(S(=O)(=O)C2CS(=O)(=O)CC2O)cc1 (configuration not stated),0.88,i,/,/,/,/,/,/,/
CCOC(=S)NC(=O)c1sc2ccccc2c1Cl,21*,i,i,356%*,-2,-6,62*,-37,i
CCCn1c(SCCC(=O)O)nc2ccccc21,0.51,i,/,/,/,/,/,/,/
O=C(CC1NCCN(Cc2ccccc2)C1=O)Nc1ccc(Cl)cc1 (configuration not stated),0.69,i,/,/,/,/,/,/,/
CCCCCCCC(=O)N/N=C/c1ccco1,11*,i,i,i,0.0*,2.6*,59*,-37,i
Cc1csc2ncc(C(=O)NCCC(c3ccccc3)c3ccccc3)c(=O)n12,/,i,/,/,/,/,/,/,/
Cc1ccc(/C=N/c2sc3c(c2C#N)CCCCC3)o1,1.4,i,/,/,/,/,/,/,/
CCOc1ccc(S(=O)(=O)NCc2ccc3c(c2)OCO3)cc1C(=O)O,1.4,i,/,/,/,/,/,/,/
C/C(=N\NC(=O)c1cccc(Br)c1)c1ccccn1,7.7*,i,i,i,-19,-11,-23,-36,/
CC(NC(=O)CC1CCCCC1)c1ccccc1 (configuration not stated),5.3*,i,i,i,-1,-18,7.1*,-40,i
CC(=O)Nc1ccc(-n2c(C)ccc2-c2ccccc2)cc1,/,i,/,/,/,/,/,/,/
CC(C)=CCC/C(C)=C/CCC(C)NCCN1CCNCC1 (configuration not stated),/,i,/,/,/,/,/,/,/
Cc1ccc(NC(=O)NCC2CC2(Cl)Cl)cc1 (configuration not stated),10*,i,i,i,22*,-21,-1,-31,i
O=C(NCC(c1cccs1)N1CCOCC1)c1cn(-c2ccccc2)nc1-c1ccc(Cl)cc1 (configuration not stated),0.54,i,/,/,/,/,/,/,/
O=S(=O)(c1ccc(F)cc1)N1CCN(c2nc(-c3ccc(F)cc3)cs2)CC1,/,i,/,/,/,/,/,/,/
COC(=O)N/N=C/c1ccc(OC(=O)c2ccco2)c(OC)c1,0.16,i,/,/,/,/,/,/,/
O=C(COc1cccc(NC(=O)c2cccc([N+](=O)[O-])c2)c1)c1ccc(Br)cc1,8.9*,i,i,i,3.8*,-14,12*,-32,i
N#Cc1ccc(NC(=O)COC(=O)CSc2nnc(-c3ccc(Cl)cc3)o2)cc1,2.3,i,/,/,/,/,/,/,/
CCCCCOc1ccc(Br)cc1CSC(=N)N,/,i,i,i,/,/,/,/,/
Cc1cccc(OCC(=O)NNC(=O)C2CCN(c3ncnc4sc(C)c(C)c34)CC2)c1,/,i,/,/,/,/,/,/,/
Cc1ccc(N(Cc2ccccc2)C(=O)c2cccc(S(=O)(=O)N3CC(C)OC(C)C3)c2)cc1 (configuration not stated),0.29,i,/,/,/,/,/,/,/
Cc1ccc(S(=O)(=O)NCCSc2nnnn2-c2cc(C)ccc2C)cc1,0.86,i,/,/,/,/,/,/,/
